Assay results as given in PubChem BioAssay.
Activity calls are given as the source filed them.

Experiments:
[1] = system: Human papillomavirus type 1a protein E7 (residues 44-93); assay: small molecules binding HPV E7 44-93 – biochemical, small-molecule microarray, residues 44-93, 635 nm fluorescence, primary screen (AID 1108); conditions: fluorescence 635 nm, higher = more signal;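 further: E7 fragment applied at 1 µg/mL in TBST for 1 h at 4 C; score combines spot fluorescence with its signal to noise ratio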
[2] = hepatitis C replication reporter changes, two-sided – Huh7 cells, luciferase reporter, HCV replication inhibitor project, primary screen (AID 1109); conditions: Huh7 HCV replicon luciferase reporter, 48 h; higher = more signal;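 further: huh7 hepatoma cells harbouring a luciferase neomycin HCV replicon reporter; luciferase luminescence as measure of HCV replicon replication; test concentration not given here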
[3] = molecular target: Left-right determination factor 2 (Homo sapiens) (UniProt O00292); assay: small molecules binding LEFTY2 protein – biochemical, small-molecule microarray, 635 nm fluorescence scan, primary screen (AID 1110); conditions: higher = more signal
Sequence of Left-right determination factor 2 (Homo sapiens) (O00292 whole entry, looked up): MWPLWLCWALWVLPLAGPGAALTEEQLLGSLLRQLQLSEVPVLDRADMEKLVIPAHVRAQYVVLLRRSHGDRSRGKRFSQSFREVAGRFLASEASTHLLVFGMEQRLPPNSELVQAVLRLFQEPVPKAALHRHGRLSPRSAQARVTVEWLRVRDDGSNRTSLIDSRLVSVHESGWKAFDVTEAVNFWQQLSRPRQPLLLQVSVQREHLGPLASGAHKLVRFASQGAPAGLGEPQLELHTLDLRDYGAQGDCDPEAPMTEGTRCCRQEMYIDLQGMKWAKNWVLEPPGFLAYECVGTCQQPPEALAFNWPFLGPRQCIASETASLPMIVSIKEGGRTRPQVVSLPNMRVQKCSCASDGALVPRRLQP

[4] = molecular target: Calmodulin-1 (Homo sapiens) (UniProt P0DP23); assay: small molecules binding calmodulin-1 with EGTA – biochemical, small-molecule microarray, Cy5-labelled CALM1, profiling panel (AID 1111); conditions: Cy5-CALM1 binding fluorescence, higher = more signal;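 further: labelled calmodulin applied in Tris saline Tween buffer holding calcium plus EGTA and DTT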
[5] = molecular target: Calmodulin-1 (Homo sapiens) (UniProt P0DP23); assay: small molecules binding Ca-loaded calmodulin-1 – biochemical, small-molecule microarray, Cy5-labelled CALM1, plus calcium, artefact control for SMM control-protein annotation, profiling panel (AID 1112); conditions: Cy5-CALM1 binding fluorescence, higher = more signal;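 further: score merges spot fluorescence with signal to noise from triplicate slides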
[6] = probe aWnt5a binding to arrayed compounds – biochemical, biotinylated probe, 635/667 nm fluorescence, primary screen (AID 1113); conditions: small-molecule microarray, higher = more signal;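 further: score merges 667 nm fluorescence intensity with signal-to-noise per printed feature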
[7] = probe aShh binding to arrayed compounds – biochemical, biotinylated probe, 635/667 nm fluorescence, primary screen (AID 1114); conditions: small-molecule microarray, higher = more signal;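 further: probe is biotin-labelled aShh protein from a stem cell growth factor screen; measures binding of labelled protein to compounds printed on the slide; score merges feature fluorescence at 667 nm with signal-to-noise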
[8] = probe aNog binding to arrayed compounds – biochemical, biotinylated probe, 635/667 nm fluorescence, primary screen (AID 1115); conditions: small-molecule microarray, higher = more signal;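 further: probe is biotinylated aNog protein used at 0.15 µg/mL for 1 h at 4 C; z-score combines 667 nm fluorescence of each spot with its signal to noise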
[9] = molecular target: Torsin-1A-interacting protein 1 (Homo sapiens) (UniProt Q5JTV8); assay: compound microarray binding of lysate hLAP1 – cell lysate, small-molecule microarray, COS7 lysate, 635/667 nm fluorescence, primary screen (AID 1116); conditions: 635 nm fluorescence, higher = more signal
Sequence of Torsin-1A-interacting protein 1 (Homo sapiens) (Q5JTV8 whole entry, looked up): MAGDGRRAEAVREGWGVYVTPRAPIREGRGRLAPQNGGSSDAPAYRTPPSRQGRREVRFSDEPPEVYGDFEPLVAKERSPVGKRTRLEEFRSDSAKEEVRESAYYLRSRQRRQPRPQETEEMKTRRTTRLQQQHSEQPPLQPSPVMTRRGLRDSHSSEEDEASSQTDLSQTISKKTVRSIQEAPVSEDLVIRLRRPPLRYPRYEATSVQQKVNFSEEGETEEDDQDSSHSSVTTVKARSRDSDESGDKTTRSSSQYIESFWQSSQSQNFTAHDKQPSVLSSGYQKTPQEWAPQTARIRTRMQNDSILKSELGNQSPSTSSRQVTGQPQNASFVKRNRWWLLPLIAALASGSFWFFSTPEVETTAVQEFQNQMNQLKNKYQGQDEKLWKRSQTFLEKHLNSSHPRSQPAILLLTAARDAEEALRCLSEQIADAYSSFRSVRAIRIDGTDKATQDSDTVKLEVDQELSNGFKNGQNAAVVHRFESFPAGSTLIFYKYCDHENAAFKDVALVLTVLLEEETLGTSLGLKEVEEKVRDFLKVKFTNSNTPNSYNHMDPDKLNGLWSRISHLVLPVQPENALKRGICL

[10] = molecular target: Alpha-bungarotoxin (Bungarus multicinctus) (UniProt P60615); assay: compounds binding labelled alpha-BTX control protein – biochemical, small-molecule microarray, Alexa647 label, 635/667 nm fluorescence, artefact control for SMM control protein annotation, profiling panel (AID 1117); conditions: alpha-BTX-A647 binding fluorescence, higher = more signal
Sequence of Alpha-bungarotoxin (Bungarus multicinctus) (P60615 whole entry, looked up): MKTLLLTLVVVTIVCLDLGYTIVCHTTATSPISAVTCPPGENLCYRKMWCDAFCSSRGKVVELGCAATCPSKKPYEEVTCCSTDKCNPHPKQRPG

[11] = molecular target: Albumin (Bos taurus) (UniProt P02769); assay: compounds binding labelled BSA control protein – biochemical, small-molecule microarray, Alexa647 label, 635/667 nm fluorescence, artefact control for SMM control protein annotation, profiling panel (AID 1118); conditions: BSA-A647 binding, fluorescence 635 nm, higher = more signal;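 further: score merges 667 nm emission intensity and signal-to-noise per printed compound spot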
Sequence of Albumin (Bos taurus) (P02769 whole entry, looked up): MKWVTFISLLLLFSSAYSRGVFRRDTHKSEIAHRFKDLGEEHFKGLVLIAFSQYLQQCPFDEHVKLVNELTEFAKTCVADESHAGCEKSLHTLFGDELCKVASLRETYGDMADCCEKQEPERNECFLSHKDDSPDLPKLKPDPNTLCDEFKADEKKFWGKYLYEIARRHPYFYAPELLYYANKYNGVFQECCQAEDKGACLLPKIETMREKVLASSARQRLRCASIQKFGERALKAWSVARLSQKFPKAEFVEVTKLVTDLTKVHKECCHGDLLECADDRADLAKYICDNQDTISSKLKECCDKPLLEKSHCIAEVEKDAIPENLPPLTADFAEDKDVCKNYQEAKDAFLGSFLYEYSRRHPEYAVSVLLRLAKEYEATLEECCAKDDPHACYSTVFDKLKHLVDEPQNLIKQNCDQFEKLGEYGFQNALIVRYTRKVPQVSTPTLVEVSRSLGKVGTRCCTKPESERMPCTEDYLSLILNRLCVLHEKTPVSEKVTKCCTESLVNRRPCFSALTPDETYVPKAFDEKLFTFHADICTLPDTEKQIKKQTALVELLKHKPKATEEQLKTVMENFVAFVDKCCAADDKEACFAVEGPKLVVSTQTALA

[12] = probe aXIP binding to arrayed compounds – biochemical, NeuroSMM set, 635/667 nm fluorescence, primary screen (AID 1119); conditions: small-molecule microarray, higher = more signal, called active from +8 up or from −8 down;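 further: probe is the protein aXip251-270 applied at 1 µg/mL to compound-printed slides; binding of probe to printed compounds measured as 667 nm fluorescence plus signal to noise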
[13] = probe aNOTCH3 binding on compound microarray – biochemical, small-molecule microarray, 635/667 nm fluorescence, primary screen (AID 1120); conditions: higher = more signal;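 further: probe is a biotin-tagged antibody raised against NOTCH3 rather than NOTCH3 protein; score merges spot fluorescence near 667 nm with spot signal to noise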
[14] = probe aNOTCH2 binding on compound microarray – biochemical, small-molecule microarray, 635/667 nm fluorescence, primary screen (AID 1121); conditions: higher = more signal;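 further: score merges feature fluorescence read at 667 nm with its signal to noise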
[15] = molecular target: Carbonic anhydrase 2 (Homo sapiens) (UniProt P00918); assay: compounds binding carbonic anhydrase 2 – biochemical, small-molecule microarray, Alexa647-labelled CAII, profiling panel (AID 1122); conditions: CAII-A647 binding fluorescence, higher = more signal
[16] = COS7 lysate on small-molecule microarray, probe aHis, 635 nm (AID 1123); conditions: COS7 cell lysate, fluorescence, higher = more signal;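 further: z-score combines 667nm fluorescence intensity with signal-to-noise per printed compound spot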
[17] = probe aLAP1 signal on lysate-treated microarray – cell lysate, small-molecule microarray, COS7 lysate, primary screen (AID 1124); conditions: probe aLAP1, fluorescence, higher = more signal;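 further: lysate comes from COS7 cells expressing LAP1 and is applied at 0.3 µg/mL; score merges spot fluorescence near 667 nm with signal-to-noise over triplicate slides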
[18] = system: Sam68 (KHDRBS1); assay: compounds binding KHDRBS1 protein – biochemical, small-molecule microarray, 635 nm fluorescence, primary screen (AID 1125); conditions: higher = more signal;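 further: score merges 667 nm channel intensity with signal to noise over triplicate slides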
[19] = system: Chordin-like protein 2 (CHRDL2); assay: compounds binding chordin-like 2 – biochemical, small-molecule microarray, 635 nm fluorescence, primary screen (AID 1126); conditions: fluorescence 635 nm, higher = more signal;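 further: printed compound slides probed with Chrdl2 protein at 4 µg/mL for 1 h at 4 C; score merges 667 nm emission intensity with signal to noise over three replicate slides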
[20] = molecular target: Concanavalin-A (Canavalia ensiformis) (UniProt P02866); assay: compounds binding concanavalin A lectin – biochemical, small-molecule microarray, Alexa647 label, 635 nm, artefact control for SMM control protein annotation, primary screen (AID 1127); conditions: ConA-A647 binding fluorescence, higher = more signal;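 further: z combines 667 nm emission intensity with signal-to-noise across three replicate slides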
Sequence of Concanavalin-A (Canavalia ensiformis) (P02866 whole entry, looked up): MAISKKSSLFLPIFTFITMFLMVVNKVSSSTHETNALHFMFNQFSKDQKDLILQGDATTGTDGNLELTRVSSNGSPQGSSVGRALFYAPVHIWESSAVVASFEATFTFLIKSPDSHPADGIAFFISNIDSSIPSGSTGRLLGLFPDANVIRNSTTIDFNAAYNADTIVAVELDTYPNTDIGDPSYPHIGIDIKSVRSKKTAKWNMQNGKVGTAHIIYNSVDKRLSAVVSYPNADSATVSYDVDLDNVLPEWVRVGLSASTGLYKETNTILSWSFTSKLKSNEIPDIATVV

Structure (SMILES) | composite z-score [1] | z-score [2] | composite z-score [3] | composite z-score [4] | composite z-score [5] | composite z-score [6] | composite z-score [7] | composite z-score [8] | composite z-score [9] | composite z-score [10] | composite z-score [11] | composite Z-score [12] | composite z-score [13] | composite z-score [14] | composite z-score [15] | composite z-score [16] | composite z-score [17] | composite z-score [18] | composite z-score [19] | composite z-score [20]
CCOC(=O)C[C@H]1[C@H](OC(=O)Cc2ccc3c(c2)OCO3)[C@@H](NC(=O)c2ccccc2)c2cc(OCCCO)ccc2N1C(=O)c1ccccc1 | 0.487 | -0.183 | 0.24 | 0.334 | -0.469 | -0.128 | -0.221 | -0.18 | 0.223 | 0.652 | -0.359 | 0.713 (inactive) | -0.0573 | -0.121 | 0.0488 | 0.525 | 0.379 | 0.425 | 0.434 | 0.374
CC(C)[Si](C#C[Si](C(C)C)(C(C)C)C(C)C)(O[C@H](C)c1cn(Cc2cccc(Cl)c2)nn1)C(C)C | 0.953 | -0.266 | 0.499 | 1.01 | 0.506 | -0.253 | -0.243 | -0.175 | 0.0392 | 1.03 | 0.811 | -0.596 (inactive) | -0.0647 | -0.147 | 0.554 | 0.842 | -0.34 | 1.28 | 0.226 | 0.8
CCCN1C(=O)[C@@]2(Cc3ccccc3)N=C(c3ccc(OCCCO)cc3)O[C@H]2c2ccccc21 | 1.36 | -2.1 | 0.133 | -0.141 | -0.489 | -0.101 | 0.195 | 0.0716 | 1.48 | 1.6 | 0.508 | 0.72 (inactive) | 0.204 | 0.0055 | 0.329 | 2.69 | 0.688 | 1.3 | 0.804 | 0.96
O=C1NC(=O)C2C1C=CC(C(O)CCc1ccccc1)N2Nc1ccccn1 (stereo not given) | -0.574 | 0.204 | -0.0953 | 0.901 | 0.569 | -0.0445 | -0.262 | -0.279 | 2.33 | 0.67 | 0.558 | 1.62 (inactive) | -0.145 | -0.0116 | 0.894 | 1.02 | 1.59 | 0.438 | 0.0374 | 0.891
O=C1c2ccccc2C(=O)C2CC([C@H]3Oc4ccccc4S(=O)(=O)N4CCC[C@@H]34)=CCC12 (stereo not given in full) | -0.811 | -1.34 | 0.0197 | -0.488 | 0.184 | -0.124 | -0.0362 | -0.273 | 0.123 | 0.0404 | 0.793 | 0.251 (inactive) | -0.122 | -0.117 | -0.241 | -0.296 | -0.363 | -0.557 | 0.139 | -1
C[N+](C)(C)CCCC[C@@H]1NC(=O)[C@@H]2C[C@H](C(=O)O)[C@H](c3cccc(OCCO)c3)N2C1=O | 0.17 | -0.208 | -0.8 | -0.705 | 0.417 | -0.276 | -0.0681 | -0.326 | -0.0851 | -1.03 | -1.33 | 1.31 (inactive) | -0.324 | 0.0022 | 0.49 | 0.64 | 0.303 | -0.0913 | 0.451 | 1.02
CCOC(=O)C[C@H]1[C@H](OC(=O)c2cc3ccccc3oc2=O)[C@@H](NC(=O)c2ccc3ccccc3n2)c2cc(OCCCO)ccc2N1C(=O)c1ccc2ccccc2n1 | 0.412 | -2.04 | 1.09 | -0.145 | -0.36 | 0.172 | 0.01 | -0.158 | 0.816 | 0.214 | -0.407 | 0.581 (inactive) | 0.255 | -0.0294 | 0.312 | 0.32 | 0.129 | 0.539 | 0.572 | 0.862
COCCCNC(=O)[C@@]1(Cc2ccccc2CN=[N+]=[N-])N=C(c2ccc(OCCCO)cc2)O[C@H]1c1ccccc1N=[N+]=[N-] | -0.0639 | -2.3 | 0.0652 | 1.56 | 1 | 0.0388 | 0.291 | -0.675 | 0.785 | 1.48 | 0.778 | 0.397 (inactive) | 0.303 | 0.168 | 0.421 | 2.43 | 0.656 | 1.02 | -0.379 | 1.04
O=C1NC(=O)C2C1C=CC(C(O)c1ccc3c(c1)OCO3)N2Nc1ccc(Cl)cc1Cl (stereo not given) | -0.85 | -0.795 | -0.0483 | 1.43 | 0.527 | -0.0846 | -0.232 | 0.265 | 1.73 | 0.114 | 0.817 | 0.549 (inactive) | 0.144 | -0.063 | 0.566 | 3.03 | 1.19 | 0.355 | 0.26 | 0.148
C[C@]12C(=O)N(CCCO)[C@@H]3C(=O)N(c4ccc(Cl)cc4)CC=CC31O[C@@H]1/C=C\CCCOC(=O)C12 (stereo not given in full) | -0.202 | -0.513 | -1.31 | -0.887 | -0.203 | -0.202 | -0.0904 | 0.309 | 2.33 | -0.777 | 0.309 | 0.264 (inactive) | -0.305 | -0.118 | 0.883 | 1.46 | 0.492 | 0.518 | -1.38 | -0.743
COc1cc(NN2C(C(O)c3ccc(I)cc3)C=CC3C(=O)N(C)C(=O)C32)cc(OC)c1OC (stereo not given) | 0.539 | -1.32 | -0.379 | 0.143 | 0.476 | 0.0077 | 0.289 | -0.0247 | 0.917 | -0.161 | -0.166 | 0.466 (inactive) | 0.163 | 0.0586 | 0.783 | 1.63 | 0.189 | 0.144 | -0.946 | 0.0133
